Source: PubChem BioAssay (Broad Institute)
Many of the other results were omitted from the sample, so hits are more common in it than they were.
DUX4 txn inh: blocks DUX4-driven transcriptional activation. 293T-iDUX4 ZSCAN4-Gaussia luciferase reporter, 24 h; hits give low values. hit rate 0.8% among 37,000. activity change, negative = inhibition, % (no concentration beside the values);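 active means mean inhibition of at least 10% in the main channel, exceeding the control channel by a set limit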
Hits are given with their value; i = inactive; ! = a repeat was not active.

SMILES	DUX4 txn inh
CC(=O)N1CC(=O)N2[C@H](CO)[C@H](c3ccc(C#Cc4cccnc4)cc3)[C@@H]2C1	-10.9
COc1ccc2c3c(n(C)c2c1)[C@H](CO)N(C)CC31CN(C(=O)C2CCC2)C1	i
COc1ccc2c3c([nH]c2c1)[C@H](CO)N(C(=O)CN1CCOCC1)CC31CCN(C(C)=O)CC1	i
COc1ccc2c3c(n(C)c2c1)[C@@H](CO)N(S(C)(=O)=O)CC31CCN(CC2CCCCC2)CC1	-21
O=C(Nc1cccc(F)c1)N1CC(=O)N2[C@H](CO)[C@@H](c3ccc(C#CCC4CCCC4)cc3)[C@@H]2C1	i
C[C@H](O)C#Cc1ccc2c(c1)O[C@H](CN(C)Cc1ccc(-c3ccccc3)cc1)[C@H](C)CN([C@@H](C)CO)S2(=O)=O	i
COc1ccc2c3c(n(C)c2c1)[C@H](CO)N(CC1CC1)CC31CN(C(=O)Nc2ccc(F)cc2F)C1	i
CCS(=O)(=O)N1CC(=O)N2[C@H](C1)[C@H](c1ccc(C#Cc3cccc(F)c3)cc1)[C@@H]2CO	i
N#Cc1ccc(-c2ccc(C3[C@@H]4CN(C(=O)Cc5ccccc5)C[C@H]3N4)cc2)cc1 (stereo partly specified)	-53!
C[C@@H]1CN([C@@H](C)CO)C(=O)c2c(c3ccccc3n2C)-c2ccccc2CO[C@@H]1CN(C)C	i
CN(C)CC(=O)Nc1ccc2c(c1)[C@H]1C[C@H](CC(=O)NCc3ccc(-c4ccccc4)cc3)O[C@@H](CO)[C@H]1O2	i
C[C@H]1CN([C@@H](C)CO)C(=O)CCCn2nncc2CO[C@H]1CN(C)Cc1ccc(O)cc1	i
COc1ccc2c3c([nH]c2c1)[C@@H](CO)N(C(=O)c1cnccn1)CC31CN(C(=O)c2cnccn2)C1	i
N#Cc1ccc(-c2ccc([C@H]3[C@H]4CN(C(=O)Cc5ccccc5)CC(=O)N4[C@H]3CO)cc2)cc1	i
c1ccc(-c2ccc(C3[C@H]4CNC[C@@H]3N4Cc3nccs3)cc2)cc1 (stereo partly specified)	i
CCCNC(=O)N1C[C@@H]2N[C@H](C1)C2c1ccc(-c2cccc(F)c2)cc1 (stereo partly specified)	-43.4!
C[C@@H]1CN([C@H](C)CO)C(=O)c2ccccc2-c2ccccc2CO[C@@H]1CN(C)Cc1ccc(C(F)(F)F)cc1	-24.7
COc1cccc(CN2[C@@H](CO)[C@@H](c3ccccc3)C23CN(C(=O)C2CC2)C3)c1	i
O=C(Nc1cccc(F)c1)N1CCCCN2[C@H](CO)[C@H](c3ccc(-c4ccncc4)cc3)[C@@H]2C1	i
COCC#Cc1ccc([C@@H]2[C@H](CO)N3CCCCN(Cc4ccncc4)C[C@@H]23)cc1	i
CCCNC(=O)N1CC2(CCN(C(=O)COC)CC2)c2c(n(C)c3cc(OC)ccc23)[C@H]1CO	i
CC(C)[C@H]1COCc2cn(nn2)CCC[C@@H](C)C(=O)N1	i
COc1ccc2c3c([nH]c2c1)[C@@H](CO)N(Cc1ccncc1)CC31CN(S(C)(=O)=O)C1	i
O=C(C[C@@H]1CC[C@@H](NS(=O)(=O)c2ccc(F)cc2)[C@@H](CO)O1)NC1CCCCC1	i
C[C@@H]1CN([C@H](C)CO)C(=O)c2c(c3ccccc3n2C)-c2ccccc2CO[C@@H]1CN(C)C(=O)Nc1ccccc1C(F)(F)F	i
SMILES	DUX4 txn inh
C[C@H]1CN([C@@H](C)CO)C(=O)CCCn2nncc2CO[C@@H]1CN(C)Cc1ccc(C(F)(F)F)cc1	i
CCC(=O)N1[C@@H](CO)[C@@H](c2ccc(-c3ccccc3C)cc2)C12CN(C(C)=O)C2	i
CCCC(=O)Nc1ccc2c(c1)C(=O)N(C)C[C@@H](OC)[C@@H](C)CN(CCC(F)(F)F)[C@@H](C)CO2	i
C[C@@H]1CN([C@H](C)CO)C(=O)CCCn2nncc2CO[C@H]1CN(C)Cc1ccc(C(=O)Nc2ccccc2N)cc1	-21.6
C[C@H](CO)N1C[C@H](C)[C@@H](CN(C)Cc2ccccc2)Oc2c(NC(=O)Cc3cn(C)c4ccccc34)cccc2C1=O	i
C/C=C/c1ccc(C2[C@@H]3CN(C(=O)Cc4ccccc4)C[C@H]2N3)cc1 (stereo partly specified)	i
O=C1N[C@H](Cc2ccccc2)COCn2nncc2CC[C@H]1Cc1ccccc1	i
CN(C)C(=O)c1ccc(-c2ccc(C3[C@@H]4CN(C(=O)Nc5ccc(Cl)cc5)C[C@H]3N4)cc2)cc1 (stereo partly specified)	i
CCCNC(=O)N1CC2(C1)CN(Cc1ccccc1)[C@@H](CO)c1[nH]c3cc(OC)ccc3c12	-10
O=C(Cc1cccnc1)N1CC(=O)N2[C@@H](CO)[C@H](c3ccc(-c4cccc(F)c4)cc3)[C@@H]2C1	i
Fc1ccccc1-c1ccc(C2[C@@H]3CN(Cc4ccccn4)C[C@H]2N3)cc1 (stereo partly specified)	-22!
COCC(=O)N1CC2(C1)[C@@H](c1ccccc1)[C@@H](CO)N2Cc1ccccc1OC	i
COc1ccc2c3c(n(C)c2c1)[C@@H](CO)N(CC1CC1)CC31CCN(C(=O)c2ccccc2)CC1	-32
O=C(C[C@@H]1CC[C@@H]2[C@H](COC[C@@H](O)CN2S(=O)(=O)c2ccccc2)O1)NCc1ccc(-c2ccccc2)cc1	i
COc1cccc(CN2[C@@H](CO)[C@@H](c3ccccc3)C23CN(C(=O)C2CCC2)C3)c1	i
